High-throughput results (PubChem BioAssay)
MCF10A rereplic: inducers of DNA re-replication in MCF 10A breast cells. MCF 10A DNA re-replication, Hoechst nuclear intensity, 48 h. Potency, µM (titrated, usually from 46.1 µM), for inactives: at the top dose activity, positive = re-replication, actives largely listed as activators. hit rate 2.9% among 350,000. AID 624296; further: % of control where 0% means no effect; nearly all actives have a fitted effect of over 50% in size
KB-V1 MDR tox: KB-V1 MDR subline cytotoxicity | Potency, µM (series often up to 46.1 µM), actives largely listed as cytotoxic | hit rate 3.4% among 400,000 | KB-V1 MDR cells viability, CellTiter-Glo, 72 h; further: on the % scale 0 is the no-effect control and ±100 the full control effect; nearly all actives have a fitted effect of over 60% in size
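Drug-selected KB-V1 cells, grown in DMEM lacking phenol red with 10% FBS, receive compound titrations; after three days at 37 degrees C, surviving cell ATP is quantified by CellTiter-Glo luminescence and responses normalized and curve-fitted.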
SW480 rereplic: induces DNA re-replication in SW480 colon adenocarcinoma cells; SW480 DNA re-replication, Hoechst DNA content imaging, 48 h; Potency, µM (top dose mostly 46.1 µM), for inactives: at the highest dose re-replication activation, actives largely listed as activators; AID 624297; hit rate 1.8% among 340,000; further: % of control where 0% means no effect; nearly all actives have a fitted effect of over 55% in size
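Cells (250 per well) received 23 nL compound or DMSO by pin tool and were kept 48 hr at 37 C, 5% CO2. Nuclei were then stained with Hoechst for 40 min and scanned for DNA content.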
ELG1 DNA repair: inhibitors of ELG1-dependent DNA repair in HEK293T cells; HEK293T ELG1-luciferase reporter, luminescence, 16 h; DNA damage induced by 5-fluorouridine; AID 504467; Potency, µM (highest dose often 46.1 µM), without a hit: at the highest dose activity change, negative = inhibition, hits mostly inhibitors; hit rate 2.3% among 330,000; further: on the % scale 0 is the no-effect control and ±100 the full control effect; nearly all actives have a fitted effect of over 55% in size
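DMSO vehicle served as the neutral condition. Each well held 2,000 cells given 5-fluorouridine plus compound; after 16 hr at 37 °C/5% CO2, ONE-Glo was added and luciferase measured 30 min later.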
KB-3-1 cytotox: kills parental KB-3-1 adenocarcinoma cells; Potency, µM (doses to about 46.1 µM), actives largely listed as cytotoxic; hit rate 1.4% among 400,000; KB-3-1 viability, CellTiter-Glo ATP luminescence, 72 h; AID 1347075; further: on the % scale 0 is the no-effect control and ±100 the full control effect; nearly all actives have a fitted effect of over 60% in size
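KB-3-1 cells, DMEM (no phenol red) + 10% FBS; compound by pin transfer, 72 h, 37 °C. Readout: CellTiter-Glo luminescence after 10 min. Data normalized, curve-fitted.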
* hit, by the source's call. The list is not random: actives were taken first. Their share in the collection is about 8.2%. The call rests on the fitted dose curve; in most records, active means well fitted curve in the direction sought with a large enough effect; inconclusive means small, poorly fitted or top-dose-only effect, or another doubt; inactive means no such curve, though single readings can be large; an effect the other way counts as inactive or inconclusive. Potency means the concentration at half of the fitted maximal effect.

Results for O=C(NC1CCCCC1)c1ccc([N+](=O)[O-])cc1 ?
MCF10A rereplic: -1%; KB-V1 MDR tox: inactive; SW480 rereplic: 2%; KB-3-1 cytotox: inactive

What do the screens show for `O=[N+]([O-])c1cc(CN2CCCC2)ccc1Sc1ccc(Cl)cc1`?
MCF10A rereplic: 10µM*; KB-V1 MDR tox: inconclusive; SW480 rereplic: 6%; ELG1 DNA repair: 2%; KB-3-1 cytotox: inconclusive

How did CSc1ncccc1C(=O)Nc1cccc(S(=O)(=O)N2CCCCC2)c1 do in these assays?
MCF10A rereplic: 2%; KB-V1 MDR tox: inactive; SW480 rereplic: -4%; ELG1 DNA repair: -21%; KB-3-1 cytotox: inactive

How did Cc1ccc2nc(-c3ccc(Cl)c(NC(=O)c4cccc([N+](=O)[O-])c4C)c3)oc2c1 do in these assays?
KB-V1 MDR tox: inactive; KB-3-1 cytotox: inactive

Results for CCc1cccc(NC(=O)Cn2c(=O)ccc3cc(S(=O)(=O)N4CCC(C)CC4)ccc32)c1 ?
KB-V1 MDR tox: inactive; KB-3-1 cytotox: inactive

What do the screens show for `CN(Cc1ccccc1)S(=O)(=O)c1ccc(Cl)c(C(=O)NCc2ccc3c(c2)OCO3)c1`?
MCF10A rereplic: -2%; KB-V1 MDR tox: 12µM*; SW480 rereplic: -100%; ELG1 DNA repair: inconclusive; KB-3-1 cytotox: inactive

What do the screens show for `CC(C)[C@H](NC(=O)c1ccc(C(C)(C)C)cc1)C(=O)N1CCN(Cc2ccc3c(c2)OCO3)CC1`?
MCF10A rereplic: 18µM*; KB-V1 MDR tox: inconclusive; SW480 rereplic: inconclusive; ELG1 DNA repair: 16µM*; KB-3-1 cytotox: inconclusive

What do the screens show for `Cc1ccc(-c2c(C#N)c(N)n(-c3ccccc3C)c(=O)c2C#N)cc1`?
KB-V1 MDR tox: inactive; KB-3-1 cytotox: inactive

How did Cc1cc(C)n(CC(=O)NC2CCCc3c2cnn3-c2ccc(C)c(C)c2)n1 (stereo not drawn) do in these assays?
MCF10A rereplic: inconclusive; KB-V1 MDR tox: inactive; SW480 rereplic: -12%; ELG1 DNA repair: inconclusive; KB-3-1 cytotox: inactive

Results for CC(C)(C)c1ccc(S(=O)(=O)N(CCCN2CCOCC2)Cc2cccs2)cc1 ?
MCF10A rereplic: 5.8µM*; KB-V1 MDR tox: inactive; SW480 rereplic: inconclusive; ELG1 DNA repair: inconclusive; KB-3-1 cytotox: inactive

What do the screens show for `Cc1ccc(NC(=O)C2CCCN2S(=O)(=O)c2ccc3c(c2)C(C)(C)C(=O)N3C)cc1` (stereo not drawn)?
KB-V1 MDR tox: inactive; KB-3-1 cytotox: inconclusive

How did Cc1ccc2cccc(NS(=O)(=O)c3ccccc3)c2n1 do in these assays?
MCF10A rereplic: 3.3µM*; KB-V1 MDR tox: inconclusive; SW480 rereplic: inconclusive; ELG1 DNA repair: -6%; KB-3-1 cytotox: inconclusive

Results for CN(C)c1cccc(-c2nnc(SCCCC#N)o2)c1 ?
MCF10A rereplic: 2%; KB-V1 MDR tox: 21µM*; SW480 rereplic: -5%; ELG1 DNA repair: inconclusive; KB-3-1 cytotox: inactive

Results for Cc1nc(NC(=O)CN(C)S(=O)(=O)c2ccc(Br)cc2)sc1C ?
MCF10A rereplic: -2%; KB-V1 MDR tox: 18µM*; SW480 rereplic: -5%; ELG1 DNA repair: inconclusive; KB-3-1 cytotox: inactive

What do the screens show for `CCOC(=O)C1C(=O)CC(C)(O)C(C(=O)OCC)C1c1ccc(N(CC)CC)cc1` (stereo not drawn)?
MCF10A rereplic: 20%; KB-V1 MDR tox: inactive; SW480 rereplic: 0%; ELG1 DNA repair: -17%; KB-3-1 cytotox: inactive

What do the screens show for `CSc1cccc(NS(=O)(=O)c2ccc3[nH]cc(C(=O)N4CCCCCC4)c(=O)c3c2)c1`?
KB-V1 MDR tox: inactive; KB-3-1 cytotox: inactive

Results for CCOC(=O)C1=CC[C@@H](c2ccccc2)N(S(=O)(=O)c2ccc(C)cc2)[C@@H]1C#N ?
KB-V1 MDR tox: inactive; KB-3-1 cytotox: inactive

What do the screens show for `COc1cc2nc3c4ccccc4n(CC#N)c3nc2cc1OC`?
ELG1 DNA repair: -5%

Results for CC1(C)CC(=O)c2c(O)c(-c3ccccc3)c(=O)n(-c3ccccc3)c2C1 ?
MCF10A rereplic: 13%; KB-V1 MDR tox: 13µM*; SW480 rereplic: -10%; ELG1 DNA repair: -17%; KB-3-1 cytotox: inactive
